{"source": "PubChem BioAssay (NCI)", "note": "About 83,000 compounds went through this panel and 20% of them were active in at least one assay; those are over-represented in the sample as a whole.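 Cell lines were cultured in 96-well plates, exposed to a single compound concentration, and assessed for percent growth 48 hours later.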 The source made the active and inactive calls. How the source made its calls: active means growth percent below 10; inactive means the rest.", "data": [{"system": "MDA-MB-468 breast", "experiment": "NCI-60 one-dose screen, 48 h (100 = growth as untreated, 0 = no growth, -100 = all killed)", "conditions": "10 µM unless noted", "values": [{"smiles": "Cc1cc(C#Cc2ccccc2)ccc1-n1c(/C=C/c2ccc(F)cc2)nc2ccccc2c1=O", "growth": "49.3% (inactive)"}, {"smiles": "C=C(C)COc1ccc(C(C)(C)C)cc1", "growth": "91.2% (inactive)"}, {"smiles": "COc1ccc2cc(C(=O)c3coc4ccc(O)cc34)ccc2c1", "growth": "126% (inactive)"}]}]}
